Inconclusive results are not listed. The source made the active and inactive calls. Rule for the calls: active = hit-call score of the fitted dose curve at least 0.9, where 1 is the maximum; inconclusive = response in the unintended direction; inactive = score below 0.9.
Tests used:
[1] = target: human Aurora Kinase A - serine/threonine-protein Kinase 6 (AurA), AURKA (gene 6790) (UniProt O14965); assay: NVS_ENZ_hAurA: NovaScreen (NVS) Enzymatic Assay for human Aurora Kinase A - serine/threonine-protein Kinase 6 (AurA) (AID 2283142)
Procedure, shortened: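 Recombinant human AurA activity read by fluorescence after mobility-shift separation of product from substrate; 1 hour incubation. Chemicals first run in duplicate at 25 uM, then concentration series to 50 uM if over threshold; fitted relative to DMSO.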

[2] = target: rat Monoamine Oxidase, MAO-B, Peripheral (MAOBP), Maob (gene 25750) (UniProt P19643); assay: NVS_ENZ_rMAOBP: NovaScreen (NVS) Enzymatic Assay for rat Monoamine Oxidase, MAO-B, Peripheral (MAOBP) (AID 2283242)
[3] = target: human Epidermal Growth Factor Receptor (EGFR), EGFR (gene 1956) (UniProt P00533); assay: NVS_ENZ_hEGFR: NovaScreen (NVS) Enzymatic Assay for human Epidermal Growth Factor Receptor (EGFR) (AID 2283151)
Procedure, shortened: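 Cell-free kinase assay, fluorescence plus electrophoretic mobility shift separating substrate and product, read 1 hour after dosing; loss of signal vs DMSO. Duplicate screen at 25 uM, then concentration-response to 50 uM.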

[4] = target: human Matrix Metalloproteinase-1 (MMP1), MMP1 (gene 4312) (UniProt P03956); assay: NVS_ENZ_hMMP1: NovaScreen (NVS) Enzymatic Assay for human Matrix Metalloproteinase-1 (MMP1) (AID 2283181)
Procedure, shortened: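 Cell-free fluorescent substrate assay of human MMP1, read after 1 h. A single 25 uM duplicate screen was followed by concentration series to a maximum of 50 uM for actives meeting threshold; inhibition analysed against DMSO baseline.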

[5] = target: human p21 Activated Kinase 4 (PAK4), PAK4 (gene 10298) (UniProt O96013); assay: NVS_ENZ_hPAK4: NovaScreen (NVS) Enzymatic Assay for human p21 Activated Kinase 4 (PAK4) (AID 2283189)
Procedure, shortened: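 Extracted PAK4 enzyme activity read by fluorescence with mobility-shift separation 1 h after chemical addition. Duplicate single-concentration screen at 25 uM, DMSO as negative control.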

[6] = target: human Raf-1 Proto-Oncogene, serine/threonine Kinase (RAF1), RAF1 (gene 5894) (UniProt P04049); assay: NVS_ENZ_hRAF1: NovaScreen (NVS) Enzymatic Assay for human Raf-1 Proto-Oncogene, serine/threonine Kinase (RAF1) (AID 2283216)
Procedure, shortened: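 Single-point screening at 25 uM (duplicate), followed by singleton concentration-response to 50 uM maximum for chemicals exceeding threshold. Enzyme activity from fluorescent substrate-product mobility-shift separation after 1 h, relative to DMSO.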

[7] = target: rat Monoamine Oxidase, MAO-B, Central (MAOBC), Maob (gene 25750) (UniProt P19643); assay: NVS_ENZ_rMAOBC: NovaScreen (NVS) Enzymatic Assay for rat Monoamine Oxidase, MAO-B, Central (MAOBC) (AID 2283238)
Procedure, shortened: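 Actives from a duplicate 25 uM screen went on to singleton concentration-response with a 50 uM maximum. Enzyme source was rat brain tissue MAO-B, assayed cell-free. Radiolabelled product was counted by scintillation 1.17 h post-dose, with signal loss relative to DMSO.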

[8] = ATG_M_32_XSP2: Attagene TRANS-FACTORIAL Multi-Species (XSP2) HepG2 Assay for M19 Transcription Factor (Internal Marker) (AID 2283826)
Procedure, shortened: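 Read-out: fluorescent reporter mRNA fragments resolved by capillary electrophoresis after RT-PCR, gain-of-signal versus DMSO baseline. Cells were human HepG2 carrying transfected multi-reporter units, exposed 24 h. Medium contained 3 nM 6-alpha-fluorotestosterone plus 1.5 nM norgestrel.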

[9] = target: human Protein Tyrosine Phosphatase Non-receptor Type 2 (PTPN2), PTPN2 (gene 5771) (UniProt P17706); assay: NVS_ENZ_hPTPN2: NovaScreen (NVS) Enzymatic Assay for human Protein Tyrosine Phosphatase Non-receptor Type 2 (PTPN2) (AID 2283207)
Procedure, shortened: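 Activity measured as fluorescence after mobility-shift separation of substrate and product, 1 h after compound. Duplicate single-point 25 uM primary testing, concentration series for actives; inhibition scored as signal loss relative to DMSO baseline.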

[10] = test system: rat Monoamine Oxidase, MAO-A, Central (MAOAC), gene 29253; assay: NVS_ENZ_rMAOAC: NovaScreen (NVS) Enzymatic Assay for rat Monoamine Oxidase, MAO-A, Central (MAOAC) (AID 2283243);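 note: potency refers to inhibition seen as signal drop below DMSO baseline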
Procedure, shortened: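 Single-concentration duplicate testing at 25 uM, then concentration-response for actives, in a lysate-based radiodetection MAO-A activity assay from rat brain. Enzyme activity measured 1.5 hours post-dosing; DMSO served as negative control and baseline.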

[11] = target: human Fibroblast Growth Factor Receptor 1 (FGFR1), FGFR1 (gene 2260) (UniProt P11362); assay: NVS_ENZ_hFGFR1: NovaScreen (NVS) Enzymatic Assay for human Fibroblast Growth Factor Receptor 1 (FGFR1) (AID 2283159)
Procedure, shortened: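 Cell-free recombinant kinase with fluorescent substrate, product separated by electrophoretic mobility shift; read 1 hour after dosing, loss of signal relative to DMSO. Initial screen in duplicate at 25 uM, actives followed in concentration series.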

[12] = target: rat Corticotropin Releasing Factor Receptor (CRF), Crhr1 (gene 58959) (UniProt P35353); assay: NVS_GPCR_rCRF: NovaScreen (NVS) G Protein-Coupled Receptor Assay for rat Corticotropin Releasing Factor Receptor (CRF) (AID 2283300)
Procedure, shortened: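 Single-concentration (25 uM, duplicate) radioligand binding on rat cortical membrane preparations, counted by scintillation after 2 h. Activity scored as signal loss relative to DMSO negative control.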

[13] = target: Norway rat Vesicular Monoamine Transporter (VMAT2), neurotransmitter transporter, Slc18a2 (gene 25549) (UniProt Q01827); assay: NVS_TR_rVMAT2: NovaScreen (NVS) Transporter Assay for Norway rat Vesicular Monoamine Transporter (VMAT2), neurotransmitter transporter (AID 2283376);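 note: actives lower the bound radioligand signal below the DMSO level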
Procedure, shortened: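 Using rat forebrain membranes, specific radioligand binding to VMAT2 was measured by filtration and scintillation counting after 1 hour. Chemicals screened at 25 uM in duplicate, actives retested in concentration series, DMSO baseline.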

[14] = target: human Tyrosine Protein Kinase Receptor Tie-2 (Tie2), TEK (gene 7010) (UniProt Q02763); assay: NVS_ENZ_hTie2: NovaScreen (NVS) Enzymatic Assay for human Tyrosine Protein Kinase Receptor Tie-2 (Tie2) (AID 2283225)
Procedure, shortened: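 Substrate and product were separated by mobility shift and detected by fluorescence after a 1-hour reaction with recombinant Tie2. Chemicals passing a 25 uM single-point screen were titrated to a maximum of 50 uM. Results were normalized to DMSO baseline.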

[15] = target: human Phosphatase and Tensin Homolog (PTEN), PTEN (gene 5728) (UniProt P60484); assay: NVS_ENZ_hPTEN: NovaScreen (NVS) Enzymatic Assay for human Phosphatase and Tensin Homolog (PTEN) (AID 2283203)
Procedure, shortened: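 Loss of fluorescent product signal after mobility-shift separation reports PTEN activity, recombinant human enzyme, 1 h after compound addition. Single 25 uM duplicate screen, then concentration-response on actives; DMSO baseline.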

[16] = target: human Protein Tyrosine Phosphatase Receptor Type C (PTPRC), PTPRC (gene 5788) (UniProt P08575); assay: NVS_ENZ_hPTPRC: NovaScreen (NVS) Enzymatic Assay for human Protein Tyrosine Phosphatase Receptor Type C (PTPRC) (AID 2283212)
Procedure, shortened: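 Absorbance-based phosphatase activity of human PTPRC protein extracted from yeast was measured 1 h post-dosing. Compounds first tested at 25 uM in duplicate, then those passing threshold in singleton concentration series to 50 uM.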

[17] = target: bovine Gamma-Aminobutyric Acid Type A Receptor BDZ, alpha 1 site (GABARa1), GABRA1 (gene 780973) (UniProt P08219); assay: NVS_LGIC_bGABARa1: NovaScreen (NVS) Ligand-Gated Ion Channel Assay for bovine Gamma-Aminobutyric Acid Type A Receptor BDZ, alpha 1 site (GABARa1) (AID 2283321)
Procedure, shortened: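 Bovine cortex membrane preparation, benzodiazepine site on GABA-A alpha1; specific radioligand displacement read after 0.75 h by filtration and scintillation. Screen at 25 uM, then singleton titrations up to 50 uM; DMSO baseline.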

Sequence of human Raf-1 Proto-Oncogene, serine/threonine Kinase (RAF1), RAF1 (gene 5894) (P04049 whole entry, looked up): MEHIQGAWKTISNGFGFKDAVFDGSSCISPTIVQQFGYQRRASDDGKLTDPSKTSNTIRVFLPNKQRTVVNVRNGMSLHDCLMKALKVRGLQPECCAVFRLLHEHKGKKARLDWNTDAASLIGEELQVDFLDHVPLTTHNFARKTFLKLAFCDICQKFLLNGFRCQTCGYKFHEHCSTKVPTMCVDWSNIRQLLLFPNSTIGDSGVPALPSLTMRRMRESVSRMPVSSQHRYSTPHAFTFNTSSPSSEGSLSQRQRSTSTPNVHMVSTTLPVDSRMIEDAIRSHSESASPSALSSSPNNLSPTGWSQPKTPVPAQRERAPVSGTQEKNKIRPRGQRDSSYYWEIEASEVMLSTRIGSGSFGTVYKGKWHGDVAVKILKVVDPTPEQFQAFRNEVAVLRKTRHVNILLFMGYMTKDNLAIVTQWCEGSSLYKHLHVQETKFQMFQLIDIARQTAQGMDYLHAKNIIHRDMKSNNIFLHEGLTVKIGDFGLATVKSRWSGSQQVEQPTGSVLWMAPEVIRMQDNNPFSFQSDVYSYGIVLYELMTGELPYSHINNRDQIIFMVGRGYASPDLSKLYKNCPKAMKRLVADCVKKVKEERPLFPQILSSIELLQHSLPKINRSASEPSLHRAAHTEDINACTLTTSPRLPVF
Sequence of human Fibroblast Growth Factor Receptor 1 (FGFR1), FGFR1 (gene 2260) (P11362 whole entry, looked up): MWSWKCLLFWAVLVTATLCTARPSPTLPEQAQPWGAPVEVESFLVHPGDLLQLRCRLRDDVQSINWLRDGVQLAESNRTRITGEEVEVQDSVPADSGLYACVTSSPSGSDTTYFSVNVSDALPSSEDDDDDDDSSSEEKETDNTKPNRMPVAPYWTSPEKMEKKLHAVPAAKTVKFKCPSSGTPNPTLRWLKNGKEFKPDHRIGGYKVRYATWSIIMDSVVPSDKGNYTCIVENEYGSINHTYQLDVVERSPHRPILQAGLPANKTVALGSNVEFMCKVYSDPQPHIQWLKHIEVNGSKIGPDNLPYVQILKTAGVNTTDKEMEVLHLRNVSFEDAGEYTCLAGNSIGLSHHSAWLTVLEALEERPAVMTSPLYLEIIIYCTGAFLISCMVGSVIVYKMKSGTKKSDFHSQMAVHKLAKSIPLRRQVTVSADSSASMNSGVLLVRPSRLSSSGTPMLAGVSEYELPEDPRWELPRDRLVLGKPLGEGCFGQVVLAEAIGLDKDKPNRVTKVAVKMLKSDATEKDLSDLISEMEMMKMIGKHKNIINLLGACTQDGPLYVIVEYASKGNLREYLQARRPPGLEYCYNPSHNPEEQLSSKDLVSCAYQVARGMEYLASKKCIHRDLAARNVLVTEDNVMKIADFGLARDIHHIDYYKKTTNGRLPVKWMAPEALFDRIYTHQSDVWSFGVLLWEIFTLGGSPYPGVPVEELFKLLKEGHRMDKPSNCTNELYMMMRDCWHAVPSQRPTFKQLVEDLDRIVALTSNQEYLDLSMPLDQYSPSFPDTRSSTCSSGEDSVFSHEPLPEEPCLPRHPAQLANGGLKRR
Sequence of human Protein Tyrosine Phosphatase Non-receptor Type 2 (PTPN2), PTPN2 (gene 5771) (P17706 whole entry, looked up): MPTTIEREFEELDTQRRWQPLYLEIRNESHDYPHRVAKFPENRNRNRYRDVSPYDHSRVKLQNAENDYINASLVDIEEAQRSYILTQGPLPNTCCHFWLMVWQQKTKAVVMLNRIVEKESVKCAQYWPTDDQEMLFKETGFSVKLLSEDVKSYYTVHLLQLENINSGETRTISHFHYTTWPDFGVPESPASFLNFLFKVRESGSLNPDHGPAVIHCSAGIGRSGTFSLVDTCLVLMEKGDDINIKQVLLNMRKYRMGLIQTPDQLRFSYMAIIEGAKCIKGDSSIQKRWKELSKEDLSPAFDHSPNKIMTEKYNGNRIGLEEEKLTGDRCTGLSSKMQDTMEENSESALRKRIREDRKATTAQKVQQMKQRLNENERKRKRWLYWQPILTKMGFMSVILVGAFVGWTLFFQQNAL
Sequence of human Epidermal Growth Factor Receptor (EGFR), EGFR (gene 1956) (P00533 whole entry, looked up): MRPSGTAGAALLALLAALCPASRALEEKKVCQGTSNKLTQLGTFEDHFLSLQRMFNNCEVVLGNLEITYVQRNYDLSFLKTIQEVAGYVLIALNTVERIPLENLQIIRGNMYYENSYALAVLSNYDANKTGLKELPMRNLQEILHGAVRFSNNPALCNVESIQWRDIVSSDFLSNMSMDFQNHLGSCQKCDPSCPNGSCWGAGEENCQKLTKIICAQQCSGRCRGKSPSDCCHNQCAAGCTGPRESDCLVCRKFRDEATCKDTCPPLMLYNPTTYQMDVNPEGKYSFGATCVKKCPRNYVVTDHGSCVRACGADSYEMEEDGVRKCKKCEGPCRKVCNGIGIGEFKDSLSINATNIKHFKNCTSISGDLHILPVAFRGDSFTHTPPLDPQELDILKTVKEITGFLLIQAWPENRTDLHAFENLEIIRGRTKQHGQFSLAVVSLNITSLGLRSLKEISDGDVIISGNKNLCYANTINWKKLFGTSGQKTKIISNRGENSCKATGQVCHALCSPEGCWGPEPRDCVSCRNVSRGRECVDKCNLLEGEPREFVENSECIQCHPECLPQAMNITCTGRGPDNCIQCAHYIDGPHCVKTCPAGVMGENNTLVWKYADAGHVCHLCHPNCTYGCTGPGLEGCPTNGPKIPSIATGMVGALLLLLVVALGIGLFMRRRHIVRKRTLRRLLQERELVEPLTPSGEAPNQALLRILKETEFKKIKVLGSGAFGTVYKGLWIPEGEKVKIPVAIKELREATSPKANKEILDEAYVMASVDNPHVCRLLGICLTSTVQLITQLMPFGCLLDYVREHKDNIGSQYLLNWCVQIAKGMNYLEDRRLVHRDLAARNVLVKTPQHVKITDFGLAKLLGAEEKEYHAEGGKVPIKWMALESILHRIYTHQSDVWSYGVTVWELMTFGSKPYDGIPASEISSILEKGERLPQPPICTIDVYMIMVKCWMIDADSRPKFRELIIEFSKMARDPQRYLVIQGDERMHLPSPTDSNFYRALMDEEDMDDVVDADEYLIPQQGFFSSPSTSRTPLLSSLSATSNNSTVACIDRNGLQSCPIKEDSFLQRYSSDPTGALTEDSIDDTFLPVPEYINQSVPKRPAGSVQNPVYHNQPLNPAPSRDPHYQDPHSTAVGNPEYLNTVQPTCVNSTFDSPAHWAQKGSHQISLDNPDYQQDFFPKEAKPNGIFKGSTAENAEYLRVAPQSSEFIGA
Sequence of human p21 Activated Kinase 4 (PAK4), PAK4 (gene 10298) (O96013 whole entry, looked up): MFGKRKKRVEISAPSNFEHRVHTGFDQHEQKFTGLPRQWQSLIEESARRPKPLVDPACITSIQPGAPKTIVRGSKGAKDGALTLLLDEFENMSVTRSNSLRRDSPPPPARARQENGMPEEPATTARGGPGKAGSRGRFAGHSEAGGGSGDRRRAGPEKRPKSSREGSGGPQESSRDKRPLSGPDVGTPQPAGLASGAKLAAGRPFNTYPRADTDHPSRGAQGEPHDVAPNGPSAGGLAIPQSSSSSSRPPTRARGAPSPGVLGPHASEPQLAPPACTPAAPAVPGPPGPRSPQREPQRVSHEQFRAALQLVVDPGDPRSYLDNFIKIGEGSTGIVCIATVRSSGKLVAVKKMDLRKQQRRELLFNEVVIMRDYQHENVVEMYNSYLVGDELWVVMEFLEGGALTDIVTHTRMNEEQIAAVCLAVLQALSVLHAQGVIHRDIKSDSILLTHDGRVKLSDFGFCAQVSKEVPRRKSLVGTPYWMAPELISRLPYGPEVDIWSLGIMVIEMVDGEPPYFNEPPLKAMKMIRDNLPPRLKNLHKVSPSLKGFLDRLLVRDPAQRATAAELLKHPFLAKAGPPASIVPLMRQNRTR
Sequence of human Aurora Kinase A - serine/threonine-protein Kinase 6 (AurA), AURKA (gene 6790) (O14965 whole entry, looked up): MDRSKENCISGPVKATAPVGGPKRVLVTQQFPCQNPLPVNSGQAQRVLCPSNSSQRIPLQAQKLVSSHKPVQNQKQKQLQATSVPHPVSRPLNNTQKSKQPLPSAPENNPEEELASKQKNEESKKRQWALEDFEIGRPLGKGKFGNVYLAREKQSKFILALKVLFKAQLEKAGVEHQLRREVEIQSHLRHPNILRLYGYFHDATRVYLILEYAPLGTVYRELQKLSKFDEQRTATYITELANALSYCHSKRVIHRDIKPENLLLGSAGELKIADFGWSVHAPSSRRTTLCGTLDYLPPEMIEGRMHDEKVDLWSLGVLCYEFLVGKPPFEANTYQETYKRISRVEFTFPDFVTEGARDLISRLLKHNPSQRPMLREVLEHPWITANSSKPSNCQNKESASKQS
Sequence of human Phosphatase and Tensin Homolog (PTEN), PTEN (gene 5728) (P60484 whole entry, looked up): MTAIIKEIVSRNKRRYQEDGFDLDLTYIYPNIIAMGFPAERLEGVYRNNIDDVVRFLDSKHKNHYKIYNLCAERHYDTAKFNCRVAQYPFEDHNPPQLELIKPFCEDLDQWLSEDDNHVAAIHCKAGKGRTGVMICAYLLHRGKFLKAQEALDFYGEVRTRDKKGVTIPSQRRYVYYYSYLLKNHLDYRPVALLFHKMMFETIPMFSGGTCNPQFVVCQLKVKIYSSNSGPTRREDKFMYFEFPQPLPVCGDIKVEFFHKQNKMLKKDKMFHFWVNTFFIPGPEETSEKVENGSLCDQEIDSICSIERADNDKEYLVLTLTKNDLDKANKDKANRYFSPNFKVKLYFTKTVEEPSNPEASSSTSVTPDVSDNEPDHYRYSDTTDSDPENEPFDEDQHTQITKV
Sequence of rat Monoamine Oxidase, MAO-B, Central (MAOBC), Maob (gene 25750) (P19643 whole entry, looked up): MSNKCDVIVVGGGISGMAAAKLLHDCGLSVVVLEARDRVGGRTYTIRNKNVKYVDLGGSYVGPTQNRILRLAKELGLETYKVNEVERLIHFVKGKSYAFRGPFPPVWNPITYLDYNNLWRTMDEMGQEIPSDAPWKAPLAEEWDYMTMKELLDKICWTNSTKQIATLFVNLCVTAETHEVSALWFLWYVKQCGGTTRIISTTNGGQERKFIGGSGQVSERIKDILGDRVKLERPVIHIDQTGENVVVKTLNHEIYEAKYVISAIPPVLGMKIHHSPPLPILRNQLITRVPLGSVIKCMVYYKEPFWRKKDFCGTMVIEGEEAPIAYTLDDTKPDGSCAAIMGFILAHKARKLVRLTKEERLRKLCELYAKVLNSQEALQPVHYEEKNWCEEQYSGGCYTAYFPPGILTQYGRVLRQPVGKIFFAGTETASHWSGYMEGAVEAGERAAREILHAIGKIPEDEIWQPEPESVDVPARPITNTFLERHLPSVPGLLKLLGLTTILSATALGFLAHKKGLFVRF

CC=Cc1ccc(O)c(OC)c1
outcome [1]: inactive | outcome [2]: inactive

CC(=O)Oc1ccccc1C(=O)O
outcome [3]: inactive | outcome [4]: inactive

N[C@@H](Cc1cc(I)c(Oc2ccc(O)c(I)c2)c(I)c1)C(=O)O
AC50 [1]: 4.51 µM (active) | outcome [5]: inactive | outcome [6]: inactive | outcome [7]: inactive | outcome [8]: inactive

O=C(O)c1cc(N=Nc2ccc(S(=O)(=O)Nc3ccccn3)cc2)ccc1O
outcome [1]: inactive | AC50 [3]: 3.95 µM (active) | outcome [9]: inactive | outcome [6]: inactive | outcome [10]: inactive

O=C(O)c1cccc(C[C@@H]2COc3ccc(OCc4nc5cc(F)ccc5s4)cc3[C@@H]2O)c1
outcome [11]: inactive | AC50 [7]: 17.8 µM (active) | AC50 [10]: 21 µM (active) | outcome [12]: inactive | outcome [13]: inactive

COc1c(Cl)ccc(Cl)c1C(=O)O
outcome [3]: inactive

COc1ccc2sc(C(=O)Nc3nnn[nH]3)c(OC(C)C)c2c1
AC50 [1]: 9.98 µM (active) | outcome [5]: inactive | AC50 [6]: 25 µM (active) | outcome [14]: inactive

NC=O
outcome [3]: inactive

CCO[Si](CCCNC(N)=O)(OCC)OCC
outcome [3]: inactive | outcome [6]: inactive

FC(F)(F)C(F)(F)C(F)(F)C(F)(F)C(F)(F)C(F)(F)CCI
outcome [1]: inactive | outcome [3]: inactive | outcome [11]: inactive | outcome [4]: inactive | outcome [5]: inactive | outcome [15]: inactive | outcome [9]: inactive | outcome [6]: inactive

COC(=O)[C@H]1[C@H]2C[C@@H]3c4[nH]c5cc(OC)ccc5c4CCN3C[C@H]2C[C@@H](OC(=O)c2cc(OC)c(OC)c(OC)c2)[C@@H]1OC
outcome [3]: inactive | AC50 [16]: 21.1 µM (active)

CCOC(=O)C(C)(C)Oc1ccc(Cl)cc1
outcome [1]: inactive | outcome [11]: inactive | outcome [15]: inactive | AC50 [9]: 0.218 µM (active) | outcome [16]: inactive | AC50 [17]: 25 µM (active)

Source: PubChem BioAssay (EPA / NIEHS)
